The structures appear in SMILES notation. Activity calls are given as the source filed them. The rule behind the calls is not given here.

This assay can be described thus: inhibition of Brca1/Bard1 split-luciferase complementation, confirmation, counter-screen for Mdm2/MdmX interaction inhibitor project, luminescence, single concentration (AID 504668). The note with it: Brca1/Bard1 bimolecular luciferase complementation counterscreen, at 8 µM, active compounds read high. A general note: The purpose of a counterscreen is to sort out artefacts and off-target activity.
In the case of `O=C(/C=C/c1ccccc1)NC(NC(=S)Nc1ccc(Cl)cc1Cl)C(Cl)(Cl)Cl` (centres undefined), the inhibition (commonly the share of the control response that was lost under treatment) is 23.4% (active).

Turning to `O=C(CSCC(=O)Nc1ccccc1)N/N=C/c1c(O)ccc2ccccc12`, the inhibition is 28.3% (active). For `Cc1ccccc1-c1nc(CN2CCC(C(=O)NCCCN3CC(C)CC(C)C3)CC2)c(C)o1` (centres undefined), the inhibition was 25.7% (active). Turning to `Cc1ccc(C(=O)N/N=C/c2c(O)ccc3ccccc23)cn1`, the inhibition was 26.6% (active). With `CCc1cc(C(=O)N2CCc3c([nH]c4ccccc34)C2c2ccc(OC)cc2F)no1` (centres undefined), the inhibition is 34.5% (active). `Cc1ccccc1OCC(O)Cn1c(=N)n(Cc2ccccc2)c2ccccc21` (centres undefined): the inhibition was 28.9% (active). Under `CC1CCN(S(=O)(=O)c2ccc(C(=O)Nc3nnc(-c4ccco4)o3)cc2)CC1` stands 34.2% (active). For `CCCN(CCC)c1nc(-c2ccccn2)nc2ccccc12` the value was 24.6% (active); for `CCC(NC(=O)Nc1nnc(C(F)(F)F)s1)(C(F)(F)F)C(F)(F)F`, 26.3% (active).

Regarding `Cc1ccc(-n2c(C)cc(/C=c3/sc4nc5ccccc5n4c3=O)c2C)cc1`, the inhibition was 27.7% (active). Under `CN(Cc1cnc2nc(N)nc(N)c2n1)c1ccc(C(=O)N[C@@H](CCC(=O)O)C(=O)O)cc1` stands 29.8% (active). Turning to `COc1ccccc1N(CC(=O)N/N=C/c1c(O)ccc2ccccc12)S(C)(=O)=O`, the inhibition was 26.2% (active). For the compound `CC(=O)O[C@@H]1C[C@H]2C(C)(C)C(=O)C=C[C@]2(C)[C@H]2CC[C@@]3(C)[C@H](c4ccoc4)OC(=O)[C@H]4O[C@]43[C@@]21C`, the inhibition is 33.8% (active). Under `N=c1c2c(-c3ccccc3)c(-c3ccccc3)n(Cc3ccco3)c2ncn1Cc1ccco1` stands 31.4% (active); under `COc1ccc(/C=C2/SC(=S)N(CCCC(=O)Nc3ccc(O)cc3)C2=O)cc1OC`, 29.9% (active). As for `CCSc1nsc(NC(=O)Nc2cccc(F)c2)n1`, the inhibition was 26.2% (active). In the case of `Oc1ccc(N=Nc2ccc3c(c2)OCCO3)c2ncccc12`, the inhibition is 26.2% (active). For `O=C(NC(Cc1c[nH]c2ccccc12)C(=O)Nc1ccc(OC(F)(F)F)cc1)c1cccs1` (centres undefined) the value was 25.7% (active); for `O=C(N/N=C/c1cc(Br)ccc1O)c1ccccc1Cl`, 35.3% (active); for `COC(=O)[C@@]1(Cc2ccccc2)[C@H]2C(=O)N(Cc3ccccc3)C(=O)[C@H]2[C@H]2CN=C(SCc3ccccc3)N21`, 34.6% (active).

Turning to `CCC(=O)Nc1cccc(C(=O)/C=C/c2ccccc2)c1`, the inhibition is 34.4% (active). Regarding `Oc1c(C(c2ccc(Cl)cc2)N2CCCC2)cc(Cl)c2cccnc12` (centres undefined), the inhibition is 32.9% (active). For `CCOc1ccc(CN2CCN(CC(O)Cn3c4ccccc4c4ccccc43)CC2)cc1` (centres undefined) the value was 35.8% (active); for `Cc1ccc(S(=O)(=O)c2c(C)nn(C(C)(C)C)c2OC(=O)c2ccc(Br)o2)cc1`, 29.3% (active). Regarding `CC(C)CC[n+]1ccccc1/C=C/c1ccc(N(C)C)cc1`, the inhibition was 26.6% (active). On to `O=C(N/N=C/c1cc([N+](=O)[O-])ccc1N1CCNCC1)c1ccc([N+](=O)[O-])cc1`, for which the inhibition is 32.1% (active).

In the case of `CC(=O)NC(c1ccco1)c1ccc2cccnc2c1O` (centres undefined), the inhibition is 27.7% (active). For `CCCC(=O)NC(c1cccs1)c1cc(Cl)c2cccnc2c1O` (centres undefined) the value was 24.8% (active). For the compound `O=C(/C=C/c1ccc(OCc2c(F)cccc2Cl)cc1)N1CCOCC1`, the inhibition is 27.7% (active). As for `COc1ccc(C(=O)N/N=C(\Cc2ncc[nH]2)c2ccccc2)cc1`, the inhibition is 25.7% (active). As to `COc1ccccc1OCC(=O)N/N=C/c1c(O)ccc2ccccc12`, the inhibition is 27.8% (active). Under `COc1ccc(-c2cc(C(=O)N/N=C/c3sccc3C)c3ccccc3n2)c(OC)c1` stands 31.4% (active); under `C=CCC(Nc1ccccc1)C12C=CC(O1)C(C(=O)OC)=C2C(=O)OC` (centres undefined), 31.4% (active); under `CCOc1ccc(N(C(=O)/C=C/C(=O)Nc2cc(C)on2)C(C(=O)NC2CCCC2)c2ccccc2C)cc1` (centres undefined), 27.4% (active).

For the compound `COC(=O)[C@@H]1C[C@]2(OC(=O)c3ccccc3)C=CC(=O)C[C@@H]2N1C(=O)OCc1ccccc1`, the inhibition was 34.4% (active).

`FC(F)(F)c1ccc(CN2C[C@@H]3C(c4ccccc4)C4(c5ccccc5)CC3(C4)[C@H]2c2ccccc2)cc1` (some centres undefined): the inhibition was 27.2% (active).

Regarding `CCOc1cc(NC(=O)c2ccco2)c(OCC)cc1NC(=O)COc1ccccc1C`, the inhibition was 33.4% (active). As for `O=C1c2ccccc2C(=O)c2c(Nc3ccc(CCO)cc3)ccc(O)c21`, the inhibition was 33.2% (active). Take `Cc1ccc(S(=O)(=O)N2CCOCC2)cc1C(=O)Nc1nc(-c2ccccn2)cs1`: the inhibition is 30.4% (active).

(Values after PubChem BioAssay.)
